Assay results from PubChem BioAssay (EPA / NIEHS).
Records with an inconclusive call do not appear. Activity calls are given as the source filed them. How the source made its calls, unless noted: active means hit-call score of the fitted dose curve at least 0.9, where 1 is the maximum; inactive means score below 0.9.

Tests used:
[1] = IUF_NPC1_cytotoxicity_72hr: Cytotoxicity Assessment at 72 hours in the Leibniz Research Institute for Environmental Medicine (IUF) Neural Progenitor Cell Proliferation Assay (NPC1) (AID 2284332; active means hit-call score of the fitted dose curve at least 0.9, where 1 is the maximum;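 further: rising LDH signal means more cytotoxicity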)
Method in brief: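 LDH in supernatant, resazurin→resorufin fluorescence (RFU), 72 h exposure, no re-dosing. Cells: primary hNPC spheres, one per well, EGF+FGF medium, 37C/5% CO2, pH 7.2-7.6. Fit: positive direction vs baseline and dynamic range.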

[2] = VALA_TUBIPS_Antagonist_CellCount: Viability Assessment in the VALA Sciences human iPS-derived Endothelial Tubule Formation (TUBIPS) Antagonism Assay (AID 2284335; active means hit-call score of the fitted dose curve at least 0.9, where 1 is the maximum)
[3] = VALA_MIGHUV1_ScratchOnly_WoundArea: VALA Sciences human Umbilical Vein Endothelial Cell Migration (MIGHUV) Assay, Area of Scratch Wound Inhibited Recovery (AID 2284336; active means hit-call score of the fitted dose curve at least 0.9, where 1 is the maximum)
Method in brief: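 Wound area remaining after 24 h recovery imaged by Hoechst nuclear fluorescence in scratched HUVEC cultures, chemicals added within 30 min of scratching across a 6-point series. Gain of signal fitted against 0.1% DMSO; cytochalasin D positive control.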

[4] = VALA_TUBHUV_Agonist_TubuleLength: VALA Sciences human Umbilical Vein Endothelial Tubule Formation (TUBHUV) Agonism Assay (AID 2284337; active means hit-call score of the fitted dose curve at least 0.9, where 1 is the maximum)
Method in brief: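 Tubule length quantified by CD31 immunofluorescence imaging after fixation. HUVEC-HDF co-cultures (1:3) pre-grown 3 days with 10 ng/ml VEGF, then dosed 3 days in VEGF medium; 0.1 % DMSO vehicle baseline.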

[5] = VALA_TUBIPS_Agonist_CellCount: Viability Assessment in the VALA Sciences human iPS-derived Endothelial Tubule Formation (TUBIPS) Agonism Assay (AID 2284338; active means hit-call score of the fitted dose curve at least 0.9, where 1 is the maximum)
[6] = CCTE_Deisenroth_H295R-HTRF_384WELL_ESTRADIOL: CCTE's H295R-HTRF Assay Evaluation of Estradiol Concentration, Deisenroth Lab (AID 2284361); conditions: actives raise or lower the signal
Method in brief: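 Estradiol secreted into medium by H295R adrenocortical cells, quantified by HTRF after 48 h dosing over a nine-point 0.001 - 100 uM final range; gain or loss versus DMSO. Parallel ATP-luminescence viability readout; n=5 experiments.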

[7] = CCTE_Deisenroth_H295R-HTRF_384WELL_TESTOSTERONE: CCTE's H295R-HTRF Assay Evaluation of Testosterone Concentration, Deisenroth Lab (AID 2284373); conditions: actives raise or lower the signal
Method in brief: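 H295R cells were acclimated 24 h, then exposed 48 h to nine concentrations (0.001–100 uM final) in technical triplicate, n=5. Testosterone in conditioned medium was measured by HTRF (em 620/665 nm). Fitting was bidirectional versus DMSO; CellTiter-Glo viability ran on the same plates.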

[8] = CCTE_Deisenroth_H295R-HTRF_384WELL_CTOX: Cytotoxicity Assessment in CCTE's H295R-HTRF Assay, Deisenroth Lab (AID 2284380; active means hit-call score of the fitted dose curve at least 0.9, where 1 is the maximum)
Method in brief: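 Luminescent ATP viability readout (CellTiter-Glo 2.0), multiplexed on plates used for hormone sampling, after 48 h chemical exposure. Human H295R cells; final concentrations 0.001–100 uM in nine steps, technical triplicates, five experiments; DMSO baseline.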

[9] = Tanguay_ZF_120hpf_MO24: Oregon State University Tanguay Lab 24 Hour Post-fertilization zebrafish Assay for Mortality (AID 2284389)
Method in brief: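 Embryo death at 24 hpf was recorded as present or absent in Tropical 5D zebrafish, dechorionated at 4 hpf and dosed statically from 6 hpf (28C, 0.64% DMSO); 5 uM trimethyltin chloride served as positive control.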

[10] = Tanguay_ZF_120hpf_DP24: Oregon State University Tanguay Lab 24 Hour Post-fertilization zebrafish Assay for Delayed Development (AID 2284390)
Method in brief: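 Scored at 24 hpf as a binary present/absent call of delayed development by brightfield, with dead embryos not assessed. Embryos (5D wild type, chorion removed with pronase at 4 hpf) dosed statically from 6 hpf at 28 C in 0.64% DMSO.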

[11] = Tanguay_ZF_120hpf_CRAN: Oregon State University Tanguay Lab 120 Hour Post-fertilization zebrafish Assay for Craniofacial Malformation (AID 2284397)
Method in brief: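 Scoring of craniofacial malformation as a binary endpoint was done at 120 hpf by brightfield microscopy and was not done in dead embryos. Exposure was static, starting at 6 hpf, in dechorionated wild-type embryos held singly at 28C with 0.64% DMSO final.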

[12] = Tanguay_ZF_120hpf_AXIS: Oregon State University Tanguay Lab 120 Hour Post-fertilization zebrafish Assay for Axial Malformation (AID 2284398)
Method in brief: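 Scoring was binary (present or absent) for body-axis defects, judged by brightfield imaging at 120 hpf in surviving larvae. Exposure was static at 28C from 6 hpf in chorion-free 5D wild-type embryos, with 0.64% DMSO vehicle.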

[13] = Tanguay_ZF_120hpf_MORT: Oregon State University Tanguay Lab 120 Hour Post-fertilization zebrafish Assay for Mortality (AID 2284399)
Method in brief: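 Mortality, recorded present/absent via brightfield imaging at 24 and 120 hpf, in 5D zebrafish embryos exposed statically from 6 hpf after pronase chorion removal. Exposure at 28C, 0.64% DMSO vehicle, DMSO baseline.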

[14] = Tanguay_ZF_120hpf_EDEM: Oregon State University Tanguay Lab 120 Hour Post-fertilization zebrafish Assay for Edema Malformation (AID 2284400)
Method in brief: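 Edema recorded as a binary endpoint under brightfield at 120 hpf, excluding embryos that died. Exposure was static, sealed, 28C, from 6 hpf in dechorionated wild-type larvae, final DMSO 0.64%, DMSO as baseline.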

[15] = Tanguay_ZF_120hpf_MUSC: Oregon State University Tanguay Lab 120 Hour Post-fertilization zebrafish Assay for Muscle Malformation (AID 2284401)
Method in brief: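 Scored as a binary brightfield endpoint at 120 hpf, fitted versus DMSO. Single dechorionated wild-type (Tropical 5D) zebrafish embryos per well, statically exposed at 28C from 6 hpf onward with final DMSO 0.64%.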

[16] = Tanguay_ZF_120hpf_BRN: Oregon State University Tanguay Lab 120 Hour Post-fertilization zebrafish Assay for Brain Region Malformation (AID 2284402)
Method in brief: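 Binary brightfield scoring of brain malformation at 120 hpf in 5D wild-type larvae, chorion removed with pronase at 4 hpf. Static exposure began at 6 hpf, 28C, sealed plates, DMSO 0.64% (vol/vol) as vehicle baseline.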

Measured: AC50

COP(=O)(OC)O/C(=C\Cl)c1cc(Cl)c(Cl)cc1Cl
active: [1] 75.5 µM

CCOP(=S)(OCC)Oc1nc(Cl)c(Cl)cc1Cl
inactive: [1]

ClCC(Cl)CCl
inactive: [2] | [3] | [4] | [5]

CC(C)(C)c1cc(O)ccc1O
active: [4] 56 µM | [5] 50 µM
inactive: [2] | [3]

Fc1ccc(C2(Cn3cncn3)OC2c2ccccc2Cl)cc1 (stereo unspecified)
active: [6] 1.14 µM | [7] 1.23 µM
inactive: [8]

CCC1(c2ccc(N)cc2)CCC(=O)NC1=O (stereo unspecified)
inactive: [6] | [7] | [8]

O=C(O)C(F)(F)C(F)(F)C(F)(F)C(F)(F)C(F)(F)C(F)(F)F
inactive: [9] | [10] | [11] | [12] | [13] | [14] | [15] | [16]

O=C(O)C(F)(F)C(F)(F)C(F)(F)C(F)(F)C(F)(F)C(F)(F)C(F)(F)C(F)(F)C(F)(F)C(F)(F)F
inactive: [9] | [10] | [11] | [12] | [14] | [15] | [16]
